We go through 84 compounds from PubChem BioAssay AID588405 (Sanford-Burnham Center for Chemical Genomics, 2011).

Molecules are shown by their SMILES. Out of some 360,000 compounds screened, about 6,200 (1.7%) were called active.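 How the source made its calls: active means inhibition of at least 50% at 20 µM; inactive means the rest.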 The full list was thinned out, with actives kept by preference.

This test is described as follows: inhibition of PEG-3 promoter activity – cell-based, HeLa, luciferase luminescence, primary screen (AID 588405). As to conditions: HeLa PEG-Prom luciferase reporter, overnight, at 20 µM, active compounds read high. Background: Reporter assays use an easily measured gene product as a stand-in for the process of interest.
Regarding `COC(=O)c1cc(NC(=O)Cc2ccccc2[N+](=O)[O-])ccc1Cl`, the inhibition was -2.09% (inactive).

As for `O=C(/C=C/c1ccc(Cl)cc1)Nc1ccc(Br)cn1`, the inhibition was -33.7% (inactive).

For `CCOC(=O)N1CCN(C(=O)c2n[nH]c(=O)c3ccccc23)CC1`, the inhibition is 6.99% (inactive).

In the case of `O=[N+]([O-])c1cc(S(=O)(=O)Nc2cccc(Cl)c2)ccc1N=Nc1c(O)[nH]c2ccccc12`, the inhibition was 65.1% (active).

As for `CCOC(=O)C1=C(CN2CCc3ccccc32)NC(=O)NC1c1cccc([N+](=O)[O-])c1` (centres undefined), the inhibition is 43.4% (inactive).

As for `CC1(c2nnc(Cc3ccccc3)o2)CC(c2ccccc2F)=NO1` (centres undefined), the inhibition was 7.03% (inactive).

`O=c1[nH]c(=S)[nH]c(O)c1/C=C1\C=Nc2ccccc21`: the inhibition is 60.8% (active).

Turning to `OCCN1CCN(c2ncnc3c2ncn3[C@H]2CN(Cc3ccco3)C[C@@H](CO)O2)CC1`, the inhibition was -0.36% (inactive).

On to `CCOC(=O)C1=CCC2C(=O)N(Cc3ccccc3)C(=O)C12` (centres undefined), for which the inhibition was -14.8% (inactive).

In the case of `CS(=O)(=O)N1CCCCC1c1cc(C(=O)NCc2ccccc2)no1` (centres undefined), the inhibition is -14.8% (inactive).

In the case of `Cc1ccc([C@@H]2CC(=O)[C@@H]3CN(S(=O)(=O)c4ccc(C)cc4)[C@H](c4ccccc4F)C[C@@H]3N2S(=O)(=O)c2ccc(Cl)cc2)cc1`, the inhibition was 13.7% (inactive).

For the compound `Nc1nc2c(ncn2[C@@H]2O[C@H](CNS(=O)(=O)N3CCc4ccccc4C3)[C@@H](O)[C@H]2O)c(=O)[nH]1`, the inhibition is 5.67% (inactive).

Take `O=C(NCc1ccncc1)C1CCN(C(=O)c2cccc(Cl)c2)CC1`: the inhibition is 0.12% (inactive).

As to `CCOP(=O)(OCC)C(Cc1ccccc1)N=C(c1ccccc1)c1ccccc1` (centres undefined), the inhibition was 41.3% (inactive).

Take `COc1ccc(-c2cc(C(F)(F)F)nc(S(C)(=O)=O)n2)cc1OC`: the inhibition was 104% (active).

As for `CCNC(=O)C1(C)CCN(Cc2ccc(C(=O)OCC)o2)C1` (centres undefined), the inhibition is 2.73% (inactive).

Consider `FC(F)(F)Oc1ccccc1C(c1nnnn1C1CCCCC1)N1CCN(C/C=C/c2ccccc2)CC1` (centres undefined), for which the inhibition is -12.9% (inactive).

In the case of `CC1(C(=O)NS(=O)(=O)c2ccccc2)CCN1C(=O)C1CCCCC1` (centres undefined), the inhibition was -0.02% (inactive).

Take `Cc1c(Cl)c([N+](=O)[O-])nn1Cc1ccc(C(=O)N/N=C\c2cc(Cl)ccc2O)o1`: the inhibition was 61.5% (active).

Consider `Cc1ccccc1Cn1c(C)c(C(=O)NCc2cccc(C(F)(F)F)c2)sc1=O`, for which the inhibition was -0.27% (inactive).

With `CC(C)C1CC2=C(C(=O)OC(C)(C)O2)C(c2ccc(F)cc2)O1` (centres undefined), the inhibition was 4.49% (inactive).

For `Cc1ccc(C)c(NC(CC(=O)c2ccccc2)C(=O)OCC(=O)c2cccs2)c1` (centres undefined), the inhibition is -74.6% (inactive).

As to `CCCc1nc(NCc2ccc3c(c2)OCO3)c2nnn(Cc3ccccc3Cl)c2n1`, the inhibition is 1.34% (inactive).

`COCCNC(=O)c1ccc(Cn2c(SCC(=O)NCC3CCCO3)nc3ccc(Br)cc3c2=O)cc1` (centres undefined): the inhibition is -11.8% (inactive).

In the case of `CN1CCN(C(=O)c2ccc(-c3cc4nc(NCc5cccnc5)n(C)c(=O)c4s3)cc2)CC1`, the inhibition is -4.53% (inactive).

For `O=C(Nc1ccc(OCCO)cc1)c1csc([C@H]2C[C@H](O)[C@@H](CO)O2)n1`, the inhibition is 14.9% (inactive).

In the case of `CC(=O)Nc1ccc(S(=O)(=O)N(C)c2nc3ccccc3nc2Cl)cc1`, the inhibition is 2.27% (inactive).

`Cc1nc(C(F)(F)F)ccc1C(=O)N1CCC1(C)C(=O)NS(=O)(=O)c1ccc(F)cc1F` (centres undefined): the inhibition is -1.89% (inactive).

For `CNC[C@H](CC1CCCCC1)NC[C@H](NCCC1CCCC1)[C@H](C)O`, the inhibition is 73.8% (active).

Take `CN(Cc1cccs1)C(=O)CN1C(=O)c2ccccc2S1(=O)=O`: the inhibition is -42.7% (inactive).

Consider `Cc1cccc(CN2CCN(C3CN(Cc4ccccc4)S(=O)(=O)C3)CC2)c1` (centres undefined), for which the inhibition was 24.2% (inactive).

Turning to `CN1CCN(CCCNC(=O)c2ccc(/C=C3\Oc4ccccc4N(Cc4ccc(Cl)cc4)C3=O)cc2)CC1`, the inhibition is 109% (active).

Turning to `Clc1ccc2nc(-c3ccccc3)nc(C(Cl)Cl)c2c1`, the inhibition was 107% (active).

With `NS(=O)(=O)c1ccc(N=Nc2c(O)[nH]c3ccc(Br)cc23)cc1`, the inhibition is 98.7% (active).

For the compound `Cc1ccccc1S(=O)(=O)NC(=O)C1(C)CCN1C(=O)C1(c2ccc(Cl)cc2)CC1` (centres undefined), the inhibition is 15.9% (inactive).

As for `O=C(O)CC1S/C(=N\N=C/c2ccccc2O)N(c2ccc(O)cc2)C1=O` (centres undefined), the inhibition was -0.29% (inactive).

On to `O=C(Nc1cccc(Cc2ccccc2)c1)Nc1ccc2nc([C@@H]3O[C@H](CO)[C@@H](O)[C@H](O)[C@H]3O)[nH]c2c1`, for which the inhibition is -16.1% (inactive).

Consider `O=C1Oc2ccccc2C(=O)/C1=C/c1ccccc1O`, for which the inhibition was 69.8% (active).

`NC(=O)c1ccc(NC(=O)COC(=O)C(Cc2ccccc2)NC(=O)c2ccccc2)cc1` (centres undefined): the inhibition was -2.3% (inactive).

In the case of `CCOC(=O)C1(Cc2ccccc2C)CCCN(C(=O)c2ccc(COC)o2)C1` (centres undefined), the inhibition was -235% (inactive).

`C=CCn1c(COc2cccc3cccnc23)nnc1SCC(=O)OC`: the inhibition is 16.7% (inactive).

With `COc1ccc(NC(=O)N(C)C[C@@H]2OCc3cn(nn3)CCCC(=O)N([C@H](C)CO)C[C@H]2C)c(OC)c1`, the inhibition is -5.47% (inactive).

On to `CC(C)C[C@H]1CN([C@@H](Cc2ccccc2)CN2CCC[C@@H]2CN2C(=O)C(=O)NC[C@@H]2Cc2ccc(O)cc2)C(=O)C(=O)N1CCc1ccccc1`, for which the inhibition is -8.17% (inactive).

`O=C(C1CCN(c2nnc(-n3cccc3)s2)CC1)N1CCc2ccccc2C1`: the inhibition is 14.8% (inactive).

Regarding `O=[N+]([O-])/C=C/c1ccc2c(ccn2Cc2ccccc2)c1`, the inhibition was 107% (active).

As for `COc1cc(NS(=O)(=O)c2ccc3ccccc3c2)c2ncccc2c1`, the inhibition is 54.5% (active).

As to `Cc1cccc(N2C(=O)SC(SC(=Nc3ccccc3)Nc3ccccc3)C2=O)c1` (centres undefined), the inhibition was -30% (inactive).

As for `CC(=O)N1CC(C)c2scc(C)[n+]2-c2ccccc21` (centres undefined), the inhibition is 5.89% (inactive).

As to `CN(C(=O)CCN1C(=O)/C(=C/c2ccccc2F)SC1=S)C1CCS(=O)(=O)C1` (centres undefined), the inhibition is 6.96% (inactive).

Turning to `CCOC(=O)C1=CC[C@@H](c2ccccc2)N(S(=O)(=O)c2ccc(C)cc2)[C@H]1c1ccc(CC)cc1`, the inhibition is 13% (inactive).

Take `CCOC1=C2[C@H]([C@H]3C(=O)N(c4ccccc4)C(=O)[C@H]3C1)[C@@H](c1ccccc1)N(S(=O)(=O)c1ccc(C)cc1)[C@H]2c1ccccc1`: the inhibition is 16.4% (inactive).

As for `O=C(/C=C/c1ccc(OCc2c(F)cccc2Cl)cc1)N1CCOCC1`, the inhibition was -42.8% (inactive).

`COc1cccc(CN(C)C(=O)CC[C@H]2O[C@@H](n3cnc4c(NC(=O)c5ccccc5)ncnc43)[C@H](O)[C@@H]2O)c1`: the inhibition was 4.1% (inactive).

For the compound `COc1cc(C(O)c2nc(-c3cccc(C(=O)O)c3)cs2)ccc1F` (centres undefined), the inhibition is -37.1% (inactive).

Regarding `CS/C(=C\C(=O)c1ccco1)Nc1ccccc1Cl`, the inhibition was -49.5% (inactive).

For the compound `CCOc1nc(NCCN2CCOCC2)nc(Nc2ccc(C)cc2)n1`, the inhibition was 5.29% (inactive).

On to `COc1ccc(NC(=O)C2(C)Cc3c(-c4cccc(NC(C)=O)c4)ccnc3O2)cc1` (centres undefined), for which the inhibition is -10.2% (inactive).

As to `CCCCN1CC(N2CCN(Cc3cccc(C)c3)CC2)CS1(=O)=O` (centres undefined), the inhibition was -1.8% (inactive).

Consider `O=S1(=O)CC(N2CCN(CCO)CC2)CN1C1CCCC1` (centres undefined), for which the inhibition was -8.51% (inactive).

As to `Cc1ccc(NC(=O)N2CCC(C(=O)NCc3ccc(F)cc3)CC2)cc1`, the inhibition is 6.32% (inactive).

As for `COc1ccc(/C=C/C(=O)c2c(O)cc(OC)cc2OC)cc1`, the inhibition was -132% (inactive).

Turning to `O=C(O)CSc1c2c(nc3cc(C(=O)Nc4cccc(C(F)(F)F)c4)ccc13)CCCC2`, the inhibition was 13.5% (inactive).

For the compound `CC(=O)Nc1ccc(C=CC(=O)c2ccc([N+](=O)[O-])cc2)cc1`, the inhibition was 4.26% (inactive).

In the case of `COc1cnc(-c2ccccn2)nc1Oc1ccc(C(C)(C)C)cc1`, the inhibition was -4.72% (inactive).

Turning to `COc1ccccc1NC(=O)CCC(=O)N1CC(C)Oc2ccc(C)cc21` (centres undefined), the inhibition is 14.5% (inactive).

As for `c1ccc2cc3c(NCCN4CCOCC4)ccnc3cc2c1`, the inhibition was 69.5% (active).

As to `CC(O)(c1cccc(F)c1)c1nc(-c2ccc3c(c2)OCO3)cs1` (centres undefined), the inhibition is -65.7% (inactive).

As to `Cc1ccsc1C(=O)OCC(=O)Nc1cccc(F)c1`, the inhibition is -227% (inactive).

Regarding `CCOC(=O)C1(CCOc2ccccc2)CCN(Cc2ccc(C#CCCO)cc2)CC1`, the inhibition is 15.7% (inactive).

Regarding `Nc1cc(=O)c2[nH]cnc2[nH]1`, the inhibition was -0.63% (inactive).

In the case of `Cc1cccn2c(=O)c3cc(C(=O)NC4CCCCC4)sc3nc12`, the inhibition is -45% (inactive).

As for `COc1cccc(/C=N/Nc2cc(C)nc(-c3ccccc3O)n2)c1O`, the inhibition is 79.9% (active).

Regarding `Cc1ccc(Cc2cnc(NC(=O)/C(C#N)=C/c3ccc(-c4cccc([N+](=O)[O-])c4)o3)s2)cc1`, the inhibition was 71.1% (active).

As to `CCCOc1ccc(F)cc1-c1cc(C(=O)Nc2ccc(F)cc2)[nH]n1`, the inhibition was -8.32% (inactive).

For the compound `COc1ccccc1/C=C/C=N/NC(=O)CN1CCN(Cc2ccccc2)CC1`, the inhibition is 3.31% (inactive).

`CC(=O)Nc1cncc(-c2ccccc2CO)n1`: the inhibition is 7.63% (inactive).

For the compound `COc1cccc(-c2sc3ccc(OC)cc3c2-c2ccc(OCCN3CCCCC3)cc2)c1`, the inhibition was 87.9% (active).

With `COc1ccc(CCNC(=O)c2ccc(CS(=O)(=O)c3ccc(Br)cc3)o2)cc1OC`, the inhibition is 32.6% (inactive).

`CCc1ccc(-n2c(SCc3cc(=O)n4cc(Br)ccc4n3)nc3[nH]ncc3c2=O)cc1`: the inhibition is 54.1% (active).

For `N#Cc1cccc(NC(=O)COC(=O)c2ccccc2C(=O)c2ccc(Cl)c([N+](=O)[O-])c2)c1`, the inhibition is 108% (active).

For `Cc1cc(C(=O)N2CCCC2(C)C(=O)O)c(C)o1` (centres undefined), the inhibition was -4.99% (inactive).

Regarding `CCCC[C@@H]1CN=C(N)N1CCc1cccc(F)c1`, the inhibition is 2.77% (inactive).

Take `O=C(CSc1nc(Nc2ccccc2)nc(N2CCOCC2)n1)Nc1cc(Cl)ccc1O`: the inhibition is 86.5% (active).

Take `CN(C)CCN(C(=O)C1=COCCO1)c1nc2ccc(Cl)cc2s1`: the inhibition was -91.5% (inactive).

Usually inhibition stands for the change of the read-out against control, counted positive when it falls.
